Sampled rows, rich in hits. Any-hit rate of the full collection: about 1.3%.
E coli WT exp – growth inhibitors of wild-type E. coli, primary screen, strain BW25113, expanded library, OD600. OD600 absorbance. growth inhibition, % at 100 µM. 98,000 compounds, 0.15% hits. AID 710, 2007;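 active means growth inhibition above about 50% at one test dose, limit read from the data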;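 further: growth measured after 20 h incubation at 37 °C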
HePTP inhibitor – inhibitors of human HePTP phosphatase, primary screen, biochemical, absorbance, leukemia target; inhibition, % at 20 µM; Tyrosine-protein phosphatase non-receptor type 7 (Homo sapiens), P35236; recombinant HePTP phosphatase activity, OD absorbance; AID 521, 2006; 110,000 compounds, 0.64% hits; in the data active means inhibition above about 50%;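 further: plate controls were vehicle for no effect and reference inhibitor for full effect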
PLAP activator – PLAP enzyme activators, biochemical, luminescence, HTS; 96,000 compounds, 1.2% hits; Alkaline phosphatase, placental type (Homo sapiens), P05187; purified PLAP enzyme, luminescent substrate read-out; active compounds read high; activation fold at 20 µM; in the data active means activation fold above about 2
TNAP act mid DEA – human TNAP enzyme activators, primary screen, biochemical, luminescent, intermediate phosphate acceptor level; 64,000 tested, under 10 active; AID 813, 2007; Alkaline phosphatase, tissue-nonspecific isozyme (Homo sapiens), P05186; purified TNAP, CDP-star luminescence, 100 mM DEA, 30 min; active compounds read high; scale: 0 levamisole-inhibited, 1 vehicle-only enzyme; activation factor at 20 µM;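 active means activation factor of at least 2 at 20 µM, relative to controls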
Target sequence (P05186 whole entry, looked up): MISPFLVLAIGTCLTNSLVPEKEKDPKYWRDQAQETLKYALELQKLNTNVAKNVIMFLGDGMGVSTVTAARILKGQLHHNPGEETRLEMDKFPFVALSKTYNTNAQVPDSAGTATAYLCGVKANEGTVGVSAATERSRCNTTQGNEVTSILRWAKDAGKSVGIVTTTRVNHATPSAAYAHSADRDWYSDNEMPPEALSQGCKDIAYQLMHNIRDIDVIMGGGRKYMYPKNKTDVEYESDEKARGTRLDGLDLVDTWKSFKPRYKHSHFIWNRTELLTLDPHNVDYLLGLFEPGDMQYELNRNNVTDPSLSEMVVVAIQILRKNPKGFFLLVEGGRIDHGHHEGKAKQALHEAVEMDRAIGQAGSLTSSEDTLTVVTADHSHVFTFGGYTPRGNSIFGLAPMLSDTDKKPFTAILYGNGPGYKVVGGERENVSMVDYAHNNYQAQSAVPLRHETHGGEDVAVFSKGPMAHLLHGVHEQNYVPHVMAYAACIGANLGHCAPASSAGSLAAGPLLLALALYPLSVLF
Starred values were filed as active, the others as inactive; . = not tested or not shown.

SMILES | E coli WT exp | HePTP inhibitor | PLAP activator | TNAP act mid DEA
O=C(c1ccccn1)N1CCN(c2ccc(C(F)(F)F)cn2)CC1 | . | -8 | . | 1
O=C(Nc1nc2ccc3ccccc3c2s1)c1ccc(C(=O)c2ccccc2)cc1 | . | 104* | . | .
Cn1cccc1/C=C1/C(=O)NC(=S)N(c2cccc(Cl)c2)C1=O | . | 101* | . | .
COCC(C)Nc1ncnc2c1cnn2-c1ccc(Cl)cc1 (configuration not stated) | 0 | 2 | . | 1
CC1(C)OC(=O)N(Cc2ccco2)C1(C)O (configuration not stated) | 28 | 1 | 1.3 | 1
COC(=O)C1=C(C)NC2=C(C(=O)CC(c3ccccc3)C2)C1c1cc(OC)c(OC)cc1[N+](=O)[O-] (configuration not stated) | . | -7 | . | .
C/C(=N\O)C(=O)NCc1ccncc1 | 0 | -4 | 1.1 | 1
CC(=O)NC1=NC(=O)/C(=C\c2ccc(I)o2)S1 | . | 102* | . | .
COc1cc(C(Nc2ccccn2)c2ccc3ccc(C)nc3c2O)cc(OC)c1O (configuration not stated) | 3 | 8 | 2* | 1.1
C=CCn1c(N2C(=O)CC(Cc3ccccc3)C2=O)nc2ccccc21 (configuration not stated) | 4 | 2 | 2.5* | 1.1
C[N+]1(CC(=O)OCCCc2ccccc2)CCOCC1 | 0 | . | 1 | .
CCOC(=O)c1sc(=NC(=O)c2ccc(S(=O)(=O)N3CCOCC3)cc2)n(C)c1C | . | 2 | . | 0.9
CCCOC(=O)c1ccc(Oc2cn[nH]c2-c2ccc(OC)cc2O)cc1 | -2 | 4 | 2.9* | 1.2
O=c1oc2c(CN3CCCCCC3)c(O)ccc2cc1-c1nc2ccccc2[nH]1 | . | -7 | 2.4* | 1.1
COc1cc(/C=C(/C#N)C(=O)Nc2cccc(Br)c2)cc([N+](=O)[O-])c1O | . | 104* | . | .
CC(=O)c1cccc(NC(=O)Nc2cccnc2)c1 | . | -6 | . | 1.1
Clc1cc2c(cc1CSc1nc3ncccc3[nH]1)OCO2 | . | 4 | . | .
O=C(Nc1ccc(-c2nc3ccccc3[nH]2)cc1)c1ccc(Cl)c(Cl)c1 | . | 101* | . | .
Cc1nn(-c2ncc(C(F)(F)F)cc2Cl)c(=O)n1-c1ccccc1Cl | -3 | . | 0.9 | .
Cc1cc(C)c2ccc(N)nc2c1O | 96* | 6 | 0.6 | 1
Cn1c2ccccc2c2nnc(SCC(=O)NCc3ccco3)nc21 | . | 104* | . | .
COC(=O)c1ccc(/C=C2\SC(=S)N(c3ccc(F)cc3)C2=O)cc1 | . | -4 | . | .
O=C(O)/C=C/c1c(F)c(F)c(F)c(F)c1F | . | -4 | . | .
CC(=O)Nc1ccc(Oc2ccc3nc(C)[nH]c3c2)cc1 | 1 | 8 | 0.9 | 0.8
COc1ccc(S(=O)(=O)N(CC(=O)N2CCOCC2)Cc2ccccc2)cc1C | 6 | . | 2* | .
SMILES | E coli WT exp | HePTP inhibitor | PLAP activator | TNAP act mid DEA
CC1=NN(c2cccc(C(=O)O)c2)C(=O)/C1=C\c1ccc(-c2ccc([N+](=O)[O-])cc2)o1 | . | 6 | . | .
Cc1cccc(N2C(=O)NC(=O)/C(=C/c3ccc(Br)o3)C2=O)c1 | . | 75* | . | .
CC1=NN(c2ccc(C)cc2)C(=O)/C1=C/c1ccc(-c2cccc(C(=O)O)c2)o1 | . | 17 | . | .
O=C1NC(=S)N/C1=C\c1ccc(-c2cc([N+](=O)[O-])ccc2Br)o1 | . | 102* | . | .
CCCOc1ccc(-c2cc(C(=O)NCCCN3CCOCC3)c3ccccc3n2)cc1 | . | 103* | . | .
COc1ccc(C(NC(C)=O)c2c(OC(C)=O)ccc3ccccc23)cc1 (configuration not stated) | . | -13 | . | .
CC(C)c1ccc(N2C(=O)NC(=O)/C(=C/c3ccc(Br)o3)C2=O)cc1 | . | 102* | . | .
O=C(Nc1ccc(-c2nc3ccccc3[nH]2)cc1)c1cc2ccccc2o1 | . | 102* | . | .
COc1cccc(/C=N/NC(=O)c2[nH]c(C)c(C(=O)N/N=C/c3cccc(OC)c3O)c2C)c1O | 23 | . | 2.5* | .
COc1cc(C(c2c(C)[nH][nH]c2=O)c2c(C)[nH][nH]c2=O)ccc1OC(=O)c1cccc([N+](=O)[O-])c1 | -2 | . | 1.2 | .
C/C(=N\NC(=O)c1c[nH]c2ccccc12)c1ccc(C)o1 | 5 | . | 2.6* | .
COc1ccc(OC)c(N2C(=O)CC(Cc3cc(C)cc(C)c3)C2=O)c1 (configuration not stated) | . | 97* | . | .
CC1CC(C)CN(S(=O)(=O)c2ccc(C(=O)Nc3nnc(-c4cccs4)o3)cc2)C1 (configuration not stated) | 4 | 9 | 1.1 | 0.9
CCN(CC)c1ccc(NC(=O)/C=C\c2ccccc2Cl)cc1 | -13 | 104* | 0.7 | .
O=C(/C=C/c1cccc([N+](=O)[O-])c1)Nc1ccc2oc(-c3ccccc3)nc2c1 | . | 28 | . | .
Cc1ccc(S(=O)(=O)N(C)c2ccc(C(=O)N3CCCCC3)cc2)cc1 | 0 | . | 2.1* | .
CCn1c(C)nc2cc(C(=O)NNS(=O)(=O)c3c(C)c(C)cc(C)c3C)ccc21 | 7 | . | 2* | .
Cc1cc(NC(=O)c2ccc(-c3ccc(Br)cc3)o2)ccc1NC(=O)c1ccco1 | . | -2 | . | .
O=C(NCCCn1ccnc1)C(O)(c1ccccc1)c1ccccc1 | . | 56* | . | .
COc1cc(/C=C2/SC(=S)NC2=O)cc(Cl)c1O | . | -7 | . | .
Cc1cccc(Nc2ncnc3nc[nH]c23)c1C | 6 | -8 | . | 1.1
O=C(/C=C/c1ccc(Cl)cc1)Nc1cccc([N+](=O)[O-])c1 | . | 18 | . | .
COc1ccc(C)cc1NC(=O)c1ccccc1I | . | -3 | . | .
CN(Cc1ccco1)C(=O)C(Cc1ccccc1)NS(=O)(=O)c1ccc2c(c1)CCC(=O)N2 (configuration not stated) | 2 | 6 | 1.7 | 0.9
Cc1c(NC(=O)CSc2nc3ccc(Cl)cc3[nH]2)c(=O)n(-c2ccccc2)n1C | 1 | . | 2* | .
SMILES | E coli WT exp | HePTP inhibitor | PLAP activator | TNAP act mid DEA
CCNc1nc(NC(C)C)nc(Oc2ccc(/C=N/O)cc2)n1 | -6 | . | 0.8 | .
Cc1ccc2nc(NC(=O)C3CCCN(S(=O)(=O)c4cccc5nonc45)C3)sc2c1 (configuration not stated) | . | 12 | . | 0.9
CC1CCc2nn(CC(=O)NCc3ccco3)cc2C1 (configuration not stated) | -1 | 2 | 0.9 | 0.9
COc1ccc2oc(-c3ccccc3C)cc(=O)c2c1 | . | 10 | . | .
O=C1CCCC/C1=C\Nc1ccccc1C(=O)O | 1 | 3 | 0.8 | 1
CCN(CC)S(=O)(=O)c1ccc(NC(=O)CCC2CCCCC2)cc1 | -6 | . | 2.9* | .
O=C1NC(=S)N/C1=C\c1ccc(-c2cccc([N+](=O)[O-])c2)o1 | . | 5 | . | .
O=C(NCc1ccccn1)C1CCN(Cc2cnn(-c3ccccc3)c2-n2cccc2)CC1 | -3 | . | 1.8 | .
Cc1csc(NC(=O)CSc2nnc(Cc3cccn3C)n2CCc2ccccc2)n1 | 5 | 6 | 1.5 | 0.9
CC(=O)NC(c1ccc2c(c1)OCO2)c1ccc2cccnc2c1O (configuration not stated) | . | -2 | . | .

Compound activity (PubChem)
